Measured values published in the supplement of paper PMC9897528.

system: Scedosporium aurantiacum CBS 136046; experiment: growth inhibition relative to DMSO control (OD600); higher = more antifungal activity, active = 80 or more; extreme values may be limits of the assay; settings: 5 µM; 72 h; 37 °C
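Further: conidia screened in RPMI 1640 medium under 5% CO2, growth read by spectrophotometer, medium with 0.5% DMSO serving as the untreated reference.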

Growth inhibition, inactive:
CNc1nc(=O)[nH]cc1F 2.45%
N[C@@H]1CN(c2c(F)cc3c(=O)c(C(=O)O)cn([C@@H]4C[C@@H]4F)c3c2Cl)CC12CC2 7.35%
COc1ccc2c(c1)cc(CNC(=O)c1cc3ccccc3o1)n2CC(=O)O 17.7%
COc1ccc(SCC(=O)N2c3ccccc3Sc3ccccc32)cc1 19.3%
O=C(CC1Sc2ncnn2C1=O)Nc1ccc(Br)cc1 (configuration not stated) 33.4%
C[Si]1(C)CCN(Cc2cc(-c3ccc(Cl)cc3)n(-c3ccc(Cl)cc3)n2)CC1 10%
CC1CN(c2ncnc3c2c(-c2ccccc2)cn3-c2ccc(F)cc2)CC(C)O1 (configuration not stated) 20.4%
Nc1cc(N)c2nc(-c3ccccc3)c(Nc3ccc(F)cc3)nc2c1 0.18%
Cc1cccc(CC(=O)N[C@H]2CCOC2=O)c1 16.6%
OC1O[C@H](CSc2ccc(F)cc2)[C@@H](O)[C@H]1O (some centres not stated) 16.7%
Cc1c[nH]c(=O)nc1NCc1ccccc1 10.8%
CC[C@@H]1C(=O)OC[C@@H]1Cc1cncn1C 0%
